Screening data as filed in PubChem BioAssay.
CF NFkB block = inhibitors of cystic fibrosis induced NF-kB | KKLEB NF-kB-GFP reporter, PAF-induced, GFP fluorescence overnight | inhibition, % at 5 µM | hit rate 0.86% among 360,000;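 active = at least 50% inhibition at 5 µM, scaled per plate between neutral and stimulator controls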;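 note: PAF is a Pseudomonas aeruginosa culture filtrate used as stimulus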
Peg3 prom inh-1 = inhibitors of Peg3 promoter; HeLa PEG-Prom luciferase reporter, luminescence, overnight; inhibition, % at 20 µM; hit rate 1.7% among 360,000; AID 588405;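 active = inhibition of at least 50% at 20 µM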
HIF-2a inh = blocks HIF-2a reporter activity; 786-0 RCC cells HIF-2a reporter, luciferase luminescence, overnight; inhibition, % at 18.8 µM; hit rate 0.72% among 360,000; AID 624352;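 active = inhibition of the luminescence signal of 40% or more relative to plate controls, in a single-dose primary screen at 18.75 µM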
Shn3 3UTR inh = reduces Shn3 3'UTR luciferase signal in osteoblasts | hit rate 0.52% among 360,000 | Clone20 osteoblast Shn3 3'UTR firefly luciferase, 24 h | inhibition, % at 12.5 µM | AID 588674;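 active = mean inhibition of at least 75% with every replicate also reaching 75%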
KKLEB cytotox = counter-screen for CF NF-kB inhibitors: cytotoxicity; hit rate 0.36% among 360,000; activity change (cytotoxicity), % at 5 µM; KKLEB CF airway cells viability, ATPlite luminescence, overnight; active compounds read low; cells stimulated with P. aeruginosa culture filtrate; AID 602141;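 active = corrected activity change at or below -50% at 5 µM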
TRPM1 prom inh = reduces MITF-dependent TRPM1 promoter luciferase signal | SK-MEL-5 TRPM1 promoter luciferase, 24 h | inhibition, % at 12.5 µM | hit rate 0.83% among 330,000;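 active = mean inhibition across replicates of 60% or more, whatever share of single replicates reaches that level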
Peg3 prom inh-2 = confirmation of Peg3 promoter inhibitors. shares compounds with Peg3 prom inh-1. AID 602417. hit rate 84% among 1,300. HeLa PEG-Prom luciferase reporter, luminescence, overnight. inhibition, % at 20 µM;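 active = at 20 µM dose, 40% or more inhibition averaged across four replicates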
CF NFkB inh conf = confirmation of cystic fibrosis induced NF-kB inhibitors | KKLEB CF airway cells, PAF-induced NF-kB-GFP fluorescence, overnight | shares compounds with CF NFkB block | hit rate 64% among 1,300 | inhibition, % at 5 µM; in the data active = inhibition above about 40%;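 note: stimulus PAF is a Pseudomonas aeruginosa filtrate and not platelet activating factor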
Mdm2 MdmX conf = confirmation of inhibitors of human Mdm2/MdmX interaction, set 2; hit rate 99% among 740; SaOS-2 split-luciferase Mdm2/MdmX complementation, luminescence; AID 504601; inhibition, % at 8 µM; shares compounds with HIF-2a inh;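 active = mean inhibition of the luminescence signal across two replicates at or above 26 percent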
Target sequence (O15151 whole entry, looked up): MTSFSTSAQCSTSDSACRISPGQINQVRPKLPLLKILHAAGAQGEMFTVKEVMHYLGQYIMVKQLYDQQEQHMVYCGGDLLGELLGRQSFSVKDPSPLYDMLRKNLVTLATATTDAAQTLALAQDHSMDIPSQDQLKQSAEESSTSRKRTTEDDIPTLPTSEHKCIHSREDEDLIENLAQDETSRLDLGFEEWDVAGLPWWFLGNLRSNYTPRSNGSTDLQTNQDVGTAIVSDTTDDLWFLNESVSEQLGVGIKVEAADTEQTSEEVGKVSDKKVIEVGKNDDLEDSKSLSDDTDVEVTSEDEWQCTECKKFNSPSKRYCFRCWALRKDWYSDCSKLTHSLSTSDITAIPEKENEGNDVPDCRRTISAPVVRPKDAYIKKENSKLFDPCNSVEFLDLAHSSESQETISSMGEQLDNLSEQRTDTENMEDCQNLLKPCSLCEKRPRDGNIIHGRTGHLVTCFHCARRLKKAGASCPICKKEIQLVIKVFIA
Target sequence (Q00987 whole entry, looked up): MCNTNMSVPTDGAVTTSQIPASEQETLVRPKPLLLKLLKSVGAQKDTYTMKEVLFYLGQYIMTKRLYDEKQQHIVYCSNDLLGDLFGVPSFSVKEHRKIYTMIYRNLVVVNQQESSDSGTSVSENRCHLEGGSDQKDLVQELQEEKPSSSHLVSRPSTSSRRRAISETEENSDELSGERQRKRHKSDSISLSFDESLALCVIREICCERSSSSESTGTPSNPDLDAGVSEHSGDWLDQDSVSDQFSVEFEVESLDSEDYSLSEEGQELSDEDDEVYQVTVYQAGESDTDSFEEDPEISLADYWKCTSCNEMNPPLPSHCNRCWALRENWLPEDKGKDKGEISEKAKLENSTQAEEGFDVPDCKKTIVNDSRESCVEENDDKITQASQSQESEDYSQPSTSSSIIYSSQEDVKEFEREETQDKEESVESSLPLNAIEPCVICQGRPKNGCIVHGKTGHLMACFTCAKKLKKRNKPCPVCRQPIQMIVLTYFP
HIF-2a inh conf = confirmation of HIF-2a inhibitors; AID 651580; shares compounds with HIF-2a inh; hit rate 56% among 1,800; inhibition, % at 18.8 µM; 786-0 RCC cells, HIF-2a luciferase reporter luminescence, overnight;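 active = mean inhibition across four replicates of at least 40 percent at the single tested concentration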
HIF-1a counter = inhibits HIF-1a reporter, a counter-screen for HIF-2a inhibitors; shares compounds with HIF-2a inh; MiaPaCa-2 HIF-1a luciferase reporter, desferoxamine, overnight; inhibition, % at 18.8 µM; hit rate 72% among 1,800; AID 651589;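 active = mean inhibition of the reporter signal across four replicates at the single tested dose of 50% or more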
Numbers stand for hits; i = inactive; nt = no result given. The list is not random: actives were taken first. Their share in the collection is about 2.7%.

SMILES | CF NFkB block | Peg3 prom inh-1 | HIF-2a inh | Shn3 3UTR inh | KKLEB cytotox | TRPM1 prom inh | others
Cc1nc(NC(=O)c2ccco2)sc1-c1csc(Nc2ccc(Cl)cc2)n1 | i | i | i | i | i | i
CNC[C@H](CC1CCCCC1)NC[C@H](Cc1ccccc1)NCCC12CC3CC(CC(C3)C1)C2 | 65 | 99 | 96 | 98 | -85 | i | Peg3 prom inh-2=100;Mdm2 MdmX conf=103;HIF-2a inh conf=i;HIF-1a counter=104
Cc1ccc2nc(N/N=C\c3ccc([N+](=O)[O-])o3)nc(-c3ccccc3)c2c1 | i | i | i | i | i | i
CCOC(=O)C1CCCN(C(=O)c2cccnc2Oc2ccccc2)CC1 (stereo unspecified) | i | i | i | i | i | nt
Cc1nn(-c2ccc([N+](=O)[O-])cc2)c2c1C(c1cccc(Br)c1)N1C(=N2)C(=O)Nc2ccccc21 (stereo unspecified) | i | i | i | i | i | i
O=c1cc(-c2cccc(F)c2)oc2ccccc12 | i | i | i | i | i | i
COc1ccccc1N(Cc1ccccc1)S(=O)(=O)c1cccc(C(=O)O)c1 | i | i | i | i | i | i
O=C(O)c1ccc(N/N=C/c2ccc(OC(=O)c3cccc(Cl)c3)cc2)cc1 | i | 69 | 72 | i | i | 78 | Peg3 prom inh-2=64;HIF-2a inh conf=83;HIF-1a counter=83
c1ccc(-c2nnnn2-c2ccccc2)cc1 | i | i | i | i | i | i
CCCCNC(=O)C(NC(=O)c1ccc2ccccc2c1)C(=O)c1ccccc1 (stereo unspecified) | nt | nt | i | nt | nt | nt
CC(C)(C)OC(=O)NCCCCCc1cn(CC(=O)NCCCCCCCCCCC(=O)N2CCN(C(=O)OC(C)(C)C)CC2)nn1 | i | i | i | i | i | i
CS(=O)(=O)c1ccc(C(=O)OCC(=O)NCc2cccs2)cc1[N+](=O)[O-] | 90 | 108 | 83 | 97 | i | 85 | CF NFkB inh conf=43;HIF-2a inh conf=i;HIF-1a counter=i
O=c1[nH]nc2c3ccccc3occ1-2 | nt | nt | i | nt | nt | nt
CN(Cc1ccco1)c1ncnc2ccc(-c3ccoc3)cc12 | 66 | i | i | i | i | i | CF NFkB inh conf=56
CC(=O)C1CCC2C3CCC4=CC(=O)CCC4(C)C3(Br)C(=O)CC12C (stereo unspecified) | i | i | i | i | i | i
Cc1ccc2nc(C)cc(Nc3ccc([N+](=O)[O-])cc3)c2c1 | i | 104.2 | 52.5 | i | i | 84.4 | Peg3 prom inh-2=98.4;HIF-2a inh conf=i;HIF-1a counter=95.3
C/C(=N\NC(=O)c1nnn(-c2nonc2N)c1-c1ccccc1)c1ccccc1O | i | 72.9 | i | i | i | i | Peg3 prom inh-2=67.3;Mdm2 MdmX conf=84.5
CC1=C(C(=O)OCc2ccc3c(c2)OCO3)C(c2ccccc2)NC(=O)N1 (stereo unspecified) | 84.1 | 51.2 | i | i | i | i | Peg3 prom inh-2=61.8;Mdm2 MdmX conf=95.7
O=C(NNC(=S)Nc1cccc(C(F)(F)F)c1)c1cccc(Cl)c1 | 51 | i | i | i | i | i | CF NFkB inh conf=77
Cc1cc(C)c2ccc(N)nc2c1O | i | 69.8 | i | i | i | 74.5 | Peg3 prom inh-2=58.1;Mdm2 MdmX conf=89.2
COCCNC(=O)C1(C)CCCN(Cc2sc(C)nc2C)C1 (stereo unspecified) | i | i | i | i | i | nt
CC(=O)Nc1ccc(NC(=O)c2nc(S(=O)(=O)Cc3cccc(C)c3)ncc2Cl)cc1 | 102 | 102 | i | 97 | i | i | Peg3 prom inh-2=96;CF NFkB inh conf=82;Mdm2 MdmX conf=103
CCN(CC)c1ccc(C(=O)NNC(=O)CCNC(=O)c2ccccc2)cc1 | i | i | i | i | i | i
CC(=O)Nc1ccc(N2CCOCC2)c(S(=O)(=O)Nc2ccccc2Cl)c1 | i | i | i | i | i | nt
O=C(Nc1ccccn1)c1cc2ccccc2o1 | i | 51 | 45 | i | i | 62 | Peg3 prom inh-2=45;HIF-2a inh conf=70;HIF-1a counter=61
SMILES | CF NFkB block | Peg3 prom inh-1 | HIF-2a inh | Shn3 3UTR inh | KKLEB cytotox | TRPM1 prom inh | others
Nc1ccc(-c2nc3ccc(N)cc3s2)cc1 | i | i | i | i | i | i
CC(=O)CSc1ccc(-c2nc3cc(C)c(C)cc3[nH]2)cn1 | i | 84 | 67 | i | i | 83 | Peg3 prom inh-2=71;HIF-2a inh conf=85;HIF-1a counter=100
Cc1ccc2nc(NC(=O)CSCC(=O)OCC(=O)c3ccc(Br)cc3)sc2c1 | i | 51.6 | 57.0 | i | i | i | Peg3 prom inh-2=65.1;HIF-2a inh conf=51.2;HIF-1a counter=86.3
Cc1ccc(C)c2c1CCC(=Cc1ccccc1[N+](=O)[O-])C2=O | i | i | i | i | i | nt
Cc1cccc(C)c1Cn1c(C)c(C(=O)NCCC#N)sc1=O | i | i | i | i | i | nt
CC(C)(C)C(=O)/C(=C/c1ccncc1)n1cncn1 | 75 | 101 | 93 | 98 | i | 82 | CF NFkB inh conf=83;Mdm2 MdmX conf=102;HIF-2a inh conf=62;HIF-1a counter=106
CN(C)CCNC(=O)c1cccc(-c2cccc3nncn23)c1 | i | i | i | i | i | nt
CC(=O)c1ccc2noc(-c3ccccc3)c2c1 | i | i | i | i | i | i
COCCn1c(C)cc(C(=O)CSc2nnc(C)s2)c1C | i | 95 | 70 | i | i | 67 | Peg3 prom inh-2=74;HIF-2a inh conf=84;HIF-1a counter=i
CC(C)(C)CC(=O)NC(=S)NCc1ccccc1 | i | i | i | i | i | i
CCN1C(=O)[C@H]2[C@@H](c3ccc(OC)cc3)N[C@]3(CCCN(Cc4ccc(Br)cc4)C3=O)[C@H]2C1=O | i | i | i | i | i | nt
COC(=O)C(=Cc1ccccc1[N+](=O)[O-])C(=O)OC | 59 | 53 | 77 | i | i | i | CF NFkB inh conf=i;HIF-2a inh conf=72;HIF-1a counter=59
CCOC(=O)N(C)c1c(CC)nc2c(OCc3ccc(Cl)cc3)cccn12 | i | i | i | i | i | nt
COC(=O)CC1(c2ccccc2)C(=O)c2ccccc2C1=O | i | i | i | i | i | i
CCOc1ccc2[nH]c3c(NCCO)ncnc3c2c1 | i | i | i | i | i | i
O=C1CCCCC1Sc1nnc(-c2ccc3c(c2)OCO3)o1 (stereo unspecified) | i | 85 | 69 | i | i | i | Peg3 prom inh-2=74;HIF-2a inh conf=86;HIF-1a counter=92
Cc1ccc(-c2nnc(SCC(=O)Nc3ccccc3F)o2)cc1 | i | 89 | 77 | i | i | 76 | Peg3 prom inh-2=85;HIF-2a inh conf=89;HIF-1a counter=96
